Assay results reported in PubChem BioAssay (EPA / NIEHS).
Results filed as inconclusive are left out. The source made the active and inactive calls. The calls were made as follows: active = hit-call score of the fitted dose curve at least 0.9, where 1 is the maximum; inconclusive = response in the unintended direction; inactive = score below 0.9.

The molecules below were run against Androgen receptor (Homo sapiens) (UniProt P10275) (assay: ATG_AR_TRANS: Attagene TRANS-FACTORIAL HepG2 Assay for human Androgen Receptor (AR) (AID 2282973)). Conditions: HepG2 Attagene TRANS-FACTORIAL AR reporter transcription.
Sequence of Androgen receptor (Homo sapiens) (P10275 whole entry, looked up): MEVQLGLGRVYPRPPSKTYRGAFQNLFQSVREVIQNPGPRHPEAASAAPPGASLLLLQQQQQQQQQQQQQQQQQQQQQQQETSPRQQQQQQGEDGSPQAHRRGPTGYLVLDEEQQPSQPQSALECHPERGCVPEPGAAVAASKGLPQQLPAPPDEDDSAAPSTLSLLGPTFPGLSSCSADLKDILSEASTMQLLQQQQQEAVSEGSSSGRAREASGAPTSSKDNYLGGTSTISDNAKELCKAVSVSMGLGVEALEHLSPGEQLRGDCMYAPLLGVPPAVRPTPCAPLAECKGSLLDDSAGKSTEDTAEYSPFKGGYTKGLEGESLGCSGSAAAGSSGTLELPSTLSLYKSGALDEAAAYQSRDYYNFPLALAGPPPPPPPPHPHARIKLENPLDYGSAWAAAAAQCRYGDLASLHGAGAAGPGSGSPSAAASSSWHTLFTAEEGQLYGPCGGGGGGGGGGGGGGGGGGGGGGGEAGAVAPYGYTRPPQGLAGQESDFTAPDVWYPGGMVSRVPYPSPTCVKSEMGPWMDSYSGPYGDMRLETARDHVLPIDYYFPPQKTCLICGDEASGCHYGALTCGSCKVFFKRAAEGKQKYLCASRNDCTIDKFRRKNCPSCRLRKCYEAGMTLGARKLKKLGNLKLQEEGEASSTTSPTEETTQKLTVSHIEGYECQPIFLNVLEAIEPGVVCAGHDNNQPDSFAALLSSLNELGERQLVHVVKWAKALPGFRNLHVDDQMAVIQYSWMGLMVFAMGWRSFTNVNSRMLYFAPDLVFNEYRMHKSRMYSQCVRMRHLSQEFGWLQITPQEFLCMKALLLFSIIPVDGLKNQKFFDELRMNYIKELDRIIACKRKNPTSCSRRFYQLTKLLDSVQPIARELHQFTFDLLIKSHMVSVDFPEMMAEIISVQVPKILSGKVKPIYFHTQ
Method: ATG_TRANS is a cell-based, multiplexed-readout assay that uses HepG2, a human liver cell line, with measurements taken at 24 hours after chemical dosing in a 24-well plate.ATG_AR_TRANS is one of 30 assay component(s) measured or calculated from the ATG_TRANS assay. It is designed to make measurements of mRNA induction, a form of inducible reporter, as detected with fluorescence intensity signals by Reverse transcription polymerase chain reaction (RT-PCR) and Capillary electrophoresis technology.Data from the assay component ATG_AR_TRANS was analyzed into 1 assay endpoint. This assay endpoint, ATG_AR_TRANS, was analyzed in the positive analysis fitting direction relative to DMSO as the negative control and baseline of activity. Using a type of inducible reporter, measures of mRNA for gain-of-signal activity can be used to understand the reporter gene at the transcription factor-level as they relate to the gene AR. Furthermore, this assay endpoint can be referred to as a primary readout, because this assay has produced multiple assay endpoints where this one serves a reporter gene function. To generalize the intended target to other relatable targets, this assay endpoint is annotated to the nuclear receptor intended target family, where the subfamily is steroidal.
Human liver HepG2 cells are transiently transfected with multiple reporter transcription units (MRTUs) in 6-well plates using FuGene 6 reagent (Roche; 3 ml FuGene/1 mg DNA). The MRTU constructs are regulated by a cis-regulating element (promoter). […] A major difference between the CIS and TRANS system is that in CIS activities of endogenous TFs are measured, whereas the TRANS assay evaluates changes in activities of exogenous, chimeric NR-Gal4 proteins. […] At the end of 24 hour incubation, total RNA was isolated using TriZol reagent (Invitrogen). The isolated RNA is then reverse-transcribed using oligo(dT) primer and Mo-MLV reverse transcriptase (Invitrogen) with DNAse I (Ambion) treatment for 30 min. The one-tenth of the produced cDNA was amplified by PCR using Taq DNA polymerase (Invitrogen) and two reporter sequence-specific primers. The PCR products were fluorescently labeled by primer extension with 6-arboxyfluorescein (6-FAM) 5'-labeled reporter sequence-specific primer (2 min at 95 C, 20 s at 68 C and 10 min at 72 C) and these products were digested with 5U of HpaI (New England Biolabs) for 2h at 37 C. The fragments were purified using Qiaquick PCR columns (Qiagen), analyzed on an ABI 3130xL genetic analyzer (Applied Biosystems) with peak positions identified by using a set of X-rhodamine (ROX)-labeled MapMarker1000 molecular weight standards (BioVentures). The raw capillary electrophoresis data was processed using Attagraph software (Attagene).

SMILES	outcome
C=CC(=O)OCC(F)(F)C(F)F	inactive
CO/N=C(/C(=O)OC)c1ccccc1COc1ccccc1C	inactive
CCN(CC)c1ccccc1	inactive
CC(C)CBr	inactive
OCC(F)(F)OC(F)(F)C(F)(F)OC(F)(F)C(F)(F)OC(F)(F)F	inactive
O=C(O)C(F)(F)OC(F)(F)C(F)(F)OC(F)(F)F	inactive
CCOP(=S)(OCC)SCS(=O)(=O)CC	inactive
O=S(=O)(F)C(F)(F)C(F)(F)C(F)(F)C(F)(F)C(F)(F)C(F)(F)C(F)(F)C(F)(F)F	inactive
C=CC(=O)OCC(CC)(COC(=O)C=C)COC(=O)C=C	inactive
N#Cc1c(-c2ccc(Cl)cc2)[nH]c(C(F)(F)F)c1Br	inactive
COP(=O)(CCC(=O)NCO)OC	inactive
CC(O)C(F)(F)C(F)(F)F (stereo not given)	inactive
Nc1ccc([N+](=O)[O-])cc1Cl	inactive
OCC(F)(F)OC(F)(F)C(F)(F)OC(F)(F)CO	inactive
ClC1=C(Cl)C2(Cl)C3C(Cl)C(Cl)CC3C1(Cl)C2(Cl)Cl (stereo not given)	inactive
O=C(O)C(F)(F)OC(F)(F)C(F)(F)OC(F)(F)C(=O)O	inactive
CCOP(=S)(S)OCC	inactive
O=C(O)C=CC(F)(C(F)(F)F)C(F)(F)F	inactive

SMILES	outcome
NC(=O)C(F)(F)C(F)(F)F	inactive
COP(=O)(O)OC	inactive
N#C/C=C/c1ccccc1	inactive
COP(N)(=S)OC	inactive
CCCCC(CC)COP(=O)(Oc1ccccc1)Oc1ccccc1 (stereo not given)	inactive
CCCCCCCc1ccc(O)cc1	inactive
ClC(Cl)=C(c1ccc(Cl)cc1)c1ccccc1Cl	inactive
O=P(OCC(Br)CBr)(OCC(Br)CBr)OCC(Br)CBr (stereo not given)	inactive
FC(F)(F)C(F)(C(F)(F)F)C(F)(F)C(F)(F)CC1CO1 (stereo not given)	inactive
CCCCN(CC)C(=O)SCCC	inactive
CC(O)C#N (stereo not given)	inactive
CC(=O)c1ccc(-c2ccccc2)cc1	inactive
CCNc1nc(Cl)nc(NC(C)(C)C)n1	inactive
O=C(O)C(F)(OC(F)(F)C(F)(F)C(F)(F)F)C(F)(F)F (stereo not given)	inactive
OCC(F)(F)OC(F)(F)C(F)(F)OC(F)(F)C(F)(F)OC(F)(F)CO	inactive
Clc1ccc(Oc2ccccc2)cc1	inactive
COC(=O)C(F)(F)C(F)(F)OC(F)(C(F)(F)F)C(F)(F)OC(F)=C(F)F (stereo not given)	inactive
